Results as given in PubChem BioAssay (NCI).
This is part of a sample that, as a whole, favours compounds with a hit. Of some 83,000 tested, about 20% had one in any assay.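 Note: values are percent growth. 100 is the growth of untreated cells, values between 100 and 0 indicate rising inhibition; between -100 and 0 indicates cell death.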 Active and inactive are the calls of the source. How the source made its calls: active means growth percent below 10; inactive means the rest.

Legend:
Test in all cases: NCI-60 one-dose screen, 48 h (100 = growth as untreated, 0 = no growth, -100 = all killed)
Conditions in all cases: 10 µM unless noted
HCT-15 colon = test system: HCT-15 colon
HT29 colon = test system: HT29 colon
SNB-75 CNS = test system: SNB-75 CNS
SNB-19 CNS = test system: SNB-19 CNS
U251 CNS = test system: U251 CNS
PC-3 prostate = test system: PC-3 prostate
SK-MEL-5 melanoma = test system: SK-MEL-5 melanoma
UACC-62 melanoma = test system: UACC-62 melanoma
LOX IMVI melanoma = test system: LOX IMVI melanoma
SK-MEL-28 melanoma = test system: SK-MEL-28 melanoma
SK-MEL-2 melanoma = test system: SK-MEL-2 melanoma
EKVX NSCLC = test system: EKVX NSCLC
SN12C renal = test system: SN12C renal
UO-31 renal = test system: UO-31 renal
TK-10 renal = test system: TK-10 renal
ACHN renal = test system: ACHN renal
CAKI-1 renal = test system: CAKI-1 renal
A498 renal = test system: A498 renal
CCRF-CEM leukemia = test system: CCRF-CEM leukemia
MOLT-4 leukemia = test system: MOLT-4 leukemia

Measured: growth

Cn1c(=O)c2[nH]c(SC/C(=N/O)c3ccc(Br)cc3)nc2n(C)c1=O
active: SNB-75 CNS -27.2% | U251 CNS 1.08% | UACC-62 melanoma -14.2% | UO-31 renal 4.1% | TK-10 renal -30.6% | ACHN renal -58.4% | CAKI-1 renal -45.3% | A498 renal -80%
inactive: HCT-15 colon 76.4% | HT29 colon 70% | SNB-19 CNS 38.6% | PC-3 prostate 49.3% | SK-MEL-5 melanoma 33.4% | LOX IMVI melanoma 36.9% | SK-MEL-28 melanoma 45.6% | SK-MEL-2 melanoma 33.6% | EKVX NSCLC 43.2% | SN12C renal 17% | CCRF-CEM leukemia 83.9% | MOLT-4 leukemia 94.7%

CC1(C)N=C(N)N=C(N)N1c1cc(Cl)ccc1Cl
active: ACHN renal -25.2% | CAKI-1 renal 9.84%
inactive: HCT-15 colon 13% | HT29 colon 24.8% | SNB-75 CNS 118% | SNB-19 CNS 92.6% | U251 CNS 80% | PC-3 prostate 101% | SK-MEL-5 melanoma 98.1% | UACC-62 melanoma 88.7% | LOX IMVI melanoma 70.2% | SK-MEL-28 melanoma 106% | SK-MEL-2 melanoma 19.5% | EKVX NSCLC 99.7% | SN12C renal 90.4% | UO-31 renal 91% | TK-10 renal 94% | A498 renal 83.8% | CCRF-CEM leukemia 96.1% | MOLT-4 leukemia 71.1%

Cc1ccc(S(=O)(=O)N2CCCN(c3nc(-c4ccccc4)nc4nc(-c5ccccc5)oc34)CC2)cc1
inactive: HCT-15 colon 114% | HT29 colon 120% | SNB-75 CNS 105% | SNB-19 CNS 102% | U251 CNS 104% | PC-3 prostate 96.3% | SK-MEL-5 melanoma 98.9% | UACC-62 melanoma 101% | LOX IMVI melanoma 95.4% | SK-MEL-28 melanoma 108% | SK-MEL-2 melanoma 103% | EKVX NSCLC 112% | SN12C renal 97.6% | UO-31 renal 76.8% | TK-10 renal 103% | ACHN renal 103% | CAKI-1 renal 93.2% | A498 renal 106% | CCRF-CEM leukemia 106% | MOLT-4 leukemia 95%

C#COc1cccc(Nc2ncnc3cc(NC(=O)[C@H](C)Cl)ccc23)c1
active: HCT-15 colon 9.91% [6.25 µM] | HT29 colon 1.38% [6.25 µM] | SNB-75 CNS 3.55% [6.25 µM] | U251 CNS 3.14% [6.25 µM] | SK-MEL-5 melanoma 9.1% [6.25 µM] | LOX IMVI melanoma 5.47% [6.25 µM] | SK-MEL-2 melanoma 9.63% [6.25 µM] | TK-10 renal 9.65% [6.25 µM] | A498 renal 2.08% [6.25 µM]
inactive: SNB-19 CNS 19.3% [6.25 µM] | PC-3 prostate 95.3% [6.25 µM] | UACC-62 melanoma 22.1% [6.25 µM] | SK-MEL-28 melanoma 29.4% [6.25 µM] | EKVX NSCLC 20.3% [6.25 µM] | SN12C renal 10.6% [6.25 µM] | UO-31 renal 27.1% [6.25 µM] | ACHN renal 17.1% [6.25 µM] | CAKI-1 renal 26.2% [6.25 µM] | CCRF-CEM leukemia 102% [6.25 µM] | MOLT-4 leukemia 98.6% [6.25 µM]

CCCCCCCCn1ccc2cc(NC(=O)CN3CCN(c4cc(C)nc(Cl)n4)CC3)ccc21
active: CCRF-CEM leukemia -35.7%
inactive: HCT-15 colon 76.3% | HT29 colon 77.3% | SNB-75 CNS 82.9% | SNB-19 CNS 88.9% | U251 CNS 89.5% | PC-3 prostate 61.4% | SK-MEL-5 melanoma 59.3% | UACC-62 melanoma 64.5% | LOX IMVI melanoma 94.2% | SK-MEL-28 melanoma 90.9% | SK-MEL-2 melanoma 109% | EKVX NSCLC 64.4% | SN12C renal 100% | UO-31 renal 63.5% | TK-10 renal 95.1% | ACHN renal 86.3% | CAKI-1 renal 92.6% | A498 renal 97.5% | MOLT-4 leukemia 26.2%

COC(=O)/C=C1/SC(=NCc2ccccc2)N(CCc2c[nH]c3ccccc23)C1=O
inactive: HCT-15 colon 58.5% | HT29 colon 68.1% | SNB-75 CNS 104% | SNB-19 CNS 87.2% | U251 CNS 78.5% | PC-3 prostate 72.9% | SK-MEL-5 melanoma 87.6% | UACC-62 melanoma 71.7% | LOX IMVI melanoma 70.6% | SK-MEL-28 melanoma 86.5% | SK-MEL-2 melanoma 85.8% | EKVX NSCLC 88.1% | SN12C renal 85.4% | UO-31 renal 73% | TK-10 renal 129% | ACHN renal 99.5% | CAKI-1 renal 102% | A498 renal 88.1% | CCRF-CEM leukemia 30.3%
active: MOLT-4 leukemia 3.29%

O=C1Nc2ccc(Cl)cc2/C1=C/c1ccc[nH]1
inactive: HCT-15 colon 34.2% | HT29 colon 107% | SNB-75 CNS 114% | SNB-19 CNS 106% | U251 CNS 100% | PC-3 prostate 111% | SK-MEL-5 melanoma 77.5% | UACC-62 melanoma 102% | LOX IMVI melanoma 95.5% | SK-MEL-28 melanoma 129% | SK-MEL-2 melanoma 96.2% | EKVX NSCLC 32.8% | SN12C renal 87.5% | UO-31 renal 47.7% | TK-10 renal 61.4% | ACHN renal 59.6% | CAKI-1 renal 45.7% | A498 renal 134% | CCRF-CEM leukemia 96.2% | MOLT-4 leukemia 83.4%
